KinaseGlo FLuc: counter-screen: inhibitors of Kinase-Glo firefly luciferase. Q27757. Kinase-Glo luciferase, ATP luminescence, 8 min. Potency, µM (doses to about 38.3 µM), usual class: inhibitors. 200,000 tested, 0.28% active; also: nearly all actives have a fitted effect of over 60% in size
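Light output from Kinase-Glo luciferase with luciferin and 10 uM ATP in 50 mM imidazole pH 7.2, KCl, MgCl2, Tween 20, BSA; compound pin-delivered, 8-min ambient incubation, then luminescence read.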
Gal4-VP16 FLuc: counter-screen for ROR gamma inhibitors: Gal4-VP16 reporter | 310,000 tested, 3.5% active | Potency, µM (doses to about 53.6 µM), most hits filed as inhibitors | Drosophila S2 Gal4-VP16 UAS-luciferase, luminescence, 20 h;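 also: Gal4-VP16 expression switched on by copper sulfate through the metallothionein promoter; nearly all actives have a fitted effect of over 50% in size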
RORg inh: ROR gamma (mouse) transcription inhibition | 310,000 tested, 5.4% active | P51450 | Potency, µM (titrated, usually from 53.6 µM), most hits filed as inhibitors | AID 2551 | Drosophila S2 Gal4-RORgamma UAS-luciferase reporter, 20 h; also: nearly all actives have a fitted effect of over 60% in size
Target sequence (P51450 whole entry, looked up, the tested form may be a part): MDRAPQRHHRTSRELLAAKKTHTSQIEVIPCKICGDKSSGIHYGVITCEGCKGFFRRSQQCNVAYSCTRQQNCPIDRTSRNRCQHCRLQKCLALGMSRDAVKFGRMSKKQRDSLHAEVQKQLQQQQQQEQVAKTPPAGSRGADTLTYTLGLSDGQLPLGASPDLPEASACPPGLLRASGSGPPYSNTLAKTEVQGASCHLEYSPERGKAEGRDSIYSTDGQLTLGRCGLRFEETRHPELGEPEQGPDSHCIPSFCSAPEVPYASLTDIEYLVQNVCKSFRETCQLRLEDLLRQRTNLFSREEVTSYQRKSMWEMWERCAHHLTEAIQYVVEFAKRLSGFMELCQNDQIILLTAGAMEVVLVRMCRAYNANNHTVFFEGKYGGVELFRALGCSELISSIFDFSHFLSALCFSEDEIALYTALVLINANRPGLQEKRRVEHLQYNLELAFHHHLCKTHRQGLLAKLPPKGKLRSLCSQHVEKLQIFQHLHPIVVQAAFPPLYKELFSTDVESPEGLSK
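A Gal4/UAS one-hybrid system in insect cells: metallothionein-promoter Gal4–ROR gamma fusion plus Photinus luciferase reporter. Copper sulfate 700 uM final, 20 hr ambient incubation, luminescent detection after 10 min with reagent.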
Of the large screens only hits and unclear results are named; the others gave an inactive call. Compounds with a hit are over-represented: about 6.4% of the library has one in this group of screens. Calls follow the shape of the dose curve; as a rule, active = well fitted curve in the direction sought with a large enough effect; inconclusive = small, poorly fitted or top-dose-only effect, or another doubt; inactive = no such curve, though single readings can be large; an effect the other way counts as inactive or inconclusive.

O=C(CCN1CCCCC1)Nc1ccc(Br)cc1C(=O)c1ccccc1	none (no result: KinaseGlo FLuc)
Cc1ccc2[nH]c(=S)n(-c3cccnc3)c(=O)c2c1	RORg inh inconclusive (no result: KinaseGlo FLuc)
CCCCCCCC/C=C\CCCCCCCC(=O)OC[C@@H](COP(O)(O)=S)OC	none (no result: KinaseGlo FLuc)
CN(CCC(=O)O)C1=Nc2ccc(Cl)cc2C(c2ccccc2)=[N+]([O-])C1	none (no result: Gal4-VP16 FLuc, RORg inh)
CSc1ccccc1C(=O)C1CCCN(Cc2ccccn2)C1 (centres undefined)	RORg inh 11µM
COc1ccccc1C(=O)C1CCCN(Cc2cnc(C)s2)C1 (centres undefined)	none
Cc1cc(C)cc(OP(=O)(Oc2cc(C)cc(C)c2)Oc2cc(C)cc(C)c2)c1	none (no result: KinaseGlo FLuc)
CCC1CN2CCC1CC2C(O)c1ccnc2ccc(OC)cc12 (centres undefined)	none
CC(C)CNP(=S)(c1ccccc1)C(C)(C)C (centres undefined)	Gal4-VP16 FLuc inconclusive, RORg inh 7.9µM (no result: KinaseGlo FLuc)
COC(=O)C(O)C(O)(CCC(C)C)C(=O)OC1C(OC)=CC23CCCN2CCc2cc4c(cc2C13)OCO4 (centres undefined)	Gal4-VP16 FLuc inconclusive, RORg inh 0.13µM
O=C(O)[C@@H]1CSC(c2cccnc2)N1 (some centres undefined)	none
CC[C@H]1CN2CCc3cc(OC)c(OC)cc3[C@H]2C[C@@H]1C[C@@H]1NCCc2cc(OC)c(OC)cc21	Gal4-VP16 FLuc 2.5µM, RORg inh 0.79µM
NC(=O)O	none (no result: KinaseGlo FLuc)
CN1[C@@H]2CC[C@H]1CC(O[C@@H](c1ccccc1)c1ccc(Cl)cc1)C2 (some centres undefined)	Gal4-VP16 FLuc 14µM, RORg inh 13µM
O=C(O)CCC(CP(=O)(O)O)C(=O)O (centres undefined)	none (no result: KinaseGlo FLuc)
CC[C@@]1(O)C(=O)OCc2c1cc1n(c2=O)-c2cc3ccccc3nc2C1	Gal4-VP16 FLuc inconclusive, RORg inh 0.13µM
COc1c(C(C)(C)C)cc([N+](=O)[O-])c(C)c1[N+](=O)[O-]	none (no result: KinaseGlo FLuc)
COc1ccc(C(=O)O[C@H]2CC[C@@]3(C)[C@H]4CC[C@H]5[C@]3(C[C@]3(O)[C@H]6CN7C[C@H](C)CC[C@H]7[C@](C)(O)[C@]6(O)[C@H](O)C[C@]53O)O[C@]24O)cc1OC	none (no result: Gal4-VP16 FLuc, RORg inh)
C[C@@]12CC[C@H](O)C[C@@H]1CC[C@H]1[C@@H]2C[C@@H](O)[C@]2(C)[C@@H](C3=CC(=O)OC3)CC[C@]12O	none
COP(=O)(OC)O/C(=C\Cl)c1cc(Cl)c(Cl)cc1Cl	Gal4-VP16 FLuc inconclusive (no result: KinaseGlo FLuc)
CC[C@]1(O)CC(O[C@@H]2CC(N(C)C)C(O)C(C)O2)c2c(cc3c(c2O)C(=O)c2c(O)cccc2C3=O)C1C(=O)OC (some centres undefined)	Gal4-VP16 FLuc 4.5µM, RORg inh 2.2µM
CC(C)OC(=O)Nc1cccc(Cl)c1	RORg inh inconclusive
O=C(O)COc1nc(Cl)c(Cl)cc1Cl	none (no result: KinaseGlo FLuc)
CC[C@@]1(O)C(=O)OCc2c1cc1n(c2=O)Cc2cc3cc(O)ccc3nc2-1	Gal4-VP16 FLuc inconclusive, RORg inh inconclusive
CCCc1cc2c(n1Cc1cccc(Cl)c1)C(C)C1CN(C(=O)c3ccccc3)C(C)(C(=O)OC)C21 (centres undefined)	RORg inh inconclusive
O=C(CCN1CCN(c2ccccc2)CC1)c1ccc(Br)cc1	Gal4-VP16 FLuc inconclusive, RORg inh 35µM (no result: KinaseGlo FLuc)
O=C(O)C[O][Sb][O]CC(=O)O	none (no result: Gal4-VP16 FLuc, RORg inh)
Nc1c([N+](=O)[O-])ccc(Oc2ccccc2)c1Cl	none (no result: KinaseGlo FLuc)
CN1C(=O)[C@]23CC4=CC=C[C@H](O)[C@H]4N2C(=O)[C@@]1(CO)SS3	RORg inh 0.045µM (no result: KinaseGlo FLuc)
Cc1ccc2c(Cl)cc(Cl)c(OCC(=O)N(C(C)C)C(C)C)c2n1	RORg inh 6.3µM
CCC(C)n1c(=O)[nH]c(C)c(Br)c1=O (centres undefined)	none (no result: KinaseGlo FLuc)
Cc1nc2ccccc2c(=O)n1-c1ccncc1	none (no result: KinaseGlo FLuc)
O=C(c1ccc(C(F)(F)F)cc1)C1CCCN(C2CCSCC2)C1 (centres undefined)	none
CN(C)c1ccc(P(=S)(N(C)C)N(C)C)cc1	RORg inh inconclusive
C/C(=N\NC(N)=S)C12CC3CC(CC(C3)C1)C2	Gal4-VP16 FLuc 2.5µM, RORg inh 1.8µM
CC(=O)O[C@@H]1[C@@H](O)C2OC3C=C(C)C(=O)[C@@H](O)[C@]3(CO)C1(C)C21CO1 (some centres undefined)	Gal4-VP16 FLuc 0.11µM, RORg inh 0.63µM (no result: KinaseGlo FLuc)
COC(=O)C[C@@](O)(CCC(C)(C)O)C(=O)O[C@@H]1C(OC)=C[C@]23CCCN2CCc2cc4c(cc2[C@@H]13)OCO4	Gal4-VP16 FLuc 0.11µM, RORg inh 0.089µM (no result: KinaseGlo FLuc)
COC1=CC23CCCN2CCc2cc4c(cc2C3C1O)OCO4 (centres undefined)	none
COc1cc2c(cc1OC)[C@H](C)NCC2	none
CC(C)Oc1cc(-n2c(=S)[nH]c3ccccc3c2=O)c(Cl)cc1Cl	Gal4-VP16 FLuc 5µM, RORg inh 2.8µM
C/C=C(\C)C(=O)N[C@@H](c1ccccc1)[C@@H](O)C(=O)O[C@H]1C[C@@]2(O)[C@@H](OC(=O)c3ccccc3)C3[C@](C)(C(=O)[C@H](OC(C)=O)C(=C1C)C2(C)C)[C@H](O)C[C@H]1OC[C@@]31OC(C)=O (some centres undefined)	Gal4-VP16 FLuc 35µM, RORg inh inconclusive (no result: KinaseGlo FLuc)
CC[C@@]1(O)CC(O)c2c(cc3c(c2O)C(=O)c2c(O)ccc(O)c2C3=O)C1C(=O)OC (some centres undefined)	RORg inh inconclusive
Cc1cccc(CN2CCCC(C(=O)c3ccc(C(F)(F)F)cc3)C2)n1 (centres undefined)	Gal4-VP16 FLuc 7.9µM, RORg inh 2.8µM
CN(Cc1ccccc1)Cc1ccccc1OC(=O)N(C)C	RORg inh 1.4µM (no result: KinaseGlo FLuc)
CC(C)(C)P(=O)(NCc1ccccc1)c1ccccc1 (centres undefined)	none
CO[C@H]1[C@H](O)[C@H](O[C@@H]2[C@H](Oc3cccc4c(O)c5c(=O)oc6ccc(C)c7c(=O)oc(c34)c5c67)O[C@@H](C)[C@H](O)[C@H]2O)O[C@@H](C)[C@@H]1O	none (no result: Gal4-VP16 FLuc, RORg inh)
Cc1nc2ccccc2c(=O)n1-c1cc([N+](=O)[O-])cc([N+](=O)[O-])c1	RORg inh 1.1µM (no result: KinaseGlo FLuc)
CN(C)C(=O)Oc1cccc2c(OC(=O)N(C)C)cccc12	none
N#CC(C#N)=NNc1cccc(Cl)c1	Gal4-VP16 FLuc 0.63µM, RORg inh 1.1µM
CN(C)c1ccc(N=O)cc1	Gal4-VP16 FLuc 5.6µM, RORg inh 2.2µM (no result: KinaseGlo FLuc)
COc1ccc(CN2CCCC(C(=O)c3ccccc3SC)C2)cc1O (centres undefined)	none
C=CC(=C)C	none (no result: KinaseGlo FLuc)
COc1cc(CCN)c(OC)c(OC)c1	none (no result: Gal4-VP16 FLuc, RORg inh)
CCCBr	none (no result: KinaseGlo FLuc)
CSc1ccccc1C(=O)C1CCCN(Cc2cccc(C)n2)C1 (centres undefined)	Gal4-VP16 FLuc 20µM, RORg inh 4.5µM
CN1C2CCC1CC(OC(=O)c1ccc(Cl)cc1)C2 (centres undefined)	none
CCC(C)C(=O)N[C@@H](c1ccccc1)[C@@H](O)C(=O)O[C@H]1C[C@@]2(O)[C@@H](OC(=O)c3ccccc3)C3[C@](C)(C(=O)[C@H](OC(C)=O)C(=C1C)C2(C)C)[C@@H](O)C[C@H]1OC[C@@]31OC(C)=O (some centres undefined)	RORg inh inconclusive (no result: KinaseGlo FLuc)
